Results reported in PubChem BioAssay AID2216 (Broad Institute, 2009).
The campaign covered roughly 300,000 compounds. About 3,300 (1.1%) were called active. About 6% were inconclusive and are not listed.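 The calls were made as follows: active = more than half of the replicate wells show a fall in the fluorescence ratio signal beyond about 16% (limit read from the data, passing the limit was not always enough); inconclusive = exactly half of the replicate wells pass the set limit; inactive = fewer than half of replicates pass the limit.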 The entries come from a sample that favours actives as a whole.

The molecules below were run on Ran GTPase (GTP-bound) - importin-beta complex (assay: inhibitors of RanGTP-importin-beta interaction, primary screen, biochemical, FRET, CFP-Ran, YFP-importin-beta, homogeneous (AID 2216;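 also: 0% = DMSO wells and 100% = Ran loaded with GDP instead of GTP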)). Conditions: cell-free CFP-Ran/YFP-importin-beta FRET ratio; hits give high values; concentration not given here.

| SMILES | inhibition |
| --- | --- |
| O=C(c1ccc(NS(=O)(=O)c2ccc3[nH]c(=O)[nH]c3c2)cc1)N1CCCCC1 | 0.81% (inactive) |
| O=C1N[C@@H](Cc2ccccc2)C(=O)N2[C@@H]3N(S(=O)(=O)c4ccc(F)cc4)c4ccccc4[C@]3(Br)C[C@@H]12 | 5.5% (inactive) |
| C[C@@H]1O[C@@H](OC[C@H]2O[C@@H](Oc3c(-c4ccc(O)cc4)oc4cc(O)cc(O)c4c3=O)[C@H](O)[C@@H](O)[C@@H]2O)[C@H](O)[C@H](O)[C@H]1O | 2.8% (inactive) |
| COc1ccc(NC(=O)C2COc3ccccc3O2)cc1 (stereo unspecified) | 3.21% (inactive) |
| CCOc1ccccc1NC(=O)Cn1nnc(C(=O)NCc2cccs2)c1N | 1.12% (inactive) |
| O=S(=O)(NCCNS(=O)(=O)c1ccccc1)c1ccccc1 | 1.2% (inactive) |
| Cc1cc(C)c(S(=O)(=O)NCC(c2ccc3c(c2)OCO3)N2CCOCC2)c(C)c1 (stereo unspecified) | 2.24% (inactive) |
| COc1ccc(Cc2nnc(SCC(=O)N(c3ccccc3)C(C)C)n(N)c2=O)cc1 | -2.45% (inactive) |
| COC(=O)C1=CN(Cc2ccc(OC)c(OC)c2)C=C(C(=O)OC)C1c1cccs1 | -0.0693% (inactive) |
| CC(C)Cn1c(N)c(C(=O)NCc2cccs2)c2nc3ccccc3nc21 | 73.8% (active) |
| COc1cccc(C(=O)N/N=C(\C)c2cccc(NC(=O)c3ccc(F)cc3)c2)c1OC | -1.6% (inactive) |
| Cc1ccc(S(=O)(=O)n2cccc2CO)cc1 | -0.413% (inactive) |
| COC(=O)Cc1cc(=O)n(-c2nc3ccccc3s2)[nH]1 | 18.9% (active) |
| Cn1c(NC(=O)c2ccccc2)nc2ccccc21 | 5.33% (inactive) |
| CCC(C(=O)N1CCOCC1)n1c(C(=O)OC)cc2occc21 (stereo unspecified) | -3.41% (inactive) |
| Cc1cc(O)ccc1NC1=CC(=O)CC(C)(C)C1 | 18.8% (active) |
| CCCn1nc(NS(=O)(=O)c2ccccc2)c2cc3cc(C)ccc3nc21 | -1.51% (inactive) |
| Cc1csc(NC(=O)CSc2nc(=O)cc(N)n2-c2ccc(F)cc2)n1 | 1.41% (inactive) |
| COc1cccc(OC)c1C(=O)Nc1sc2c(c1C(N)=O)CCCC2 | 3.19% (inactive) |
| Oc1ccc(N=Cc2sc3ccccc3c2Cl)cc1 | 5.46% (inactive) |
| CCCCOc1ccc(CSC(=N)N)cc1[N+](=O)[O-] | -0.296% (inactive) |
| CCCC1OC23CCCCC2C(C#N)(C#N)C1(C#N)C(=N)O3 (stereo unspecified) | 41.6% (active) |

| SMILES | inhibition |
| --- | --- |
| COc1ccc(NC(=O)CN(C)C(=O)c2cccc(S(=O)(=O)N3CCN(c4ccccc4)CC3)c2)cc1 | 5.36% (inactive) |
| CCCc1nnc(NC(=O)c2cc(OC)cc(OC)c2)s1 | 162% (active) |
| COc1ccc(-n2cnc3cc(C(=O)NC4CCCC4)ccc32)cc1 | -1.26% (inactive) |
| Cc1sc2ncnc(N3CCC(C(=O)NNC(=O)c4ccc(F)cc4)CC3)c2c1C | 0.666% (inactive) |
| Cc1onc(C(=O)Nc2ccc3c(c2)OCO3)c1[N+](=O)[O-] | 0.97% (inactive) |
| CCCCn1c(N)c(N(CCOC)C(=O)c2cccc(S(=O)(=O)N3CCCCC3)c2)c(=O)[nH]c1=O | 6.51% (inactive) |
| COc1ccc(CCC(=O)c2ccc(OC)cc2)cc1 | 0.925% (inactive) |
| CC(=O)c1ccc(S(=O)(=O)NC2CC(=O)N(c3ccc4c(c3)OCCO4)C2)cc1 (stereo unspecified) | -0.763% (inactive) |
| Cc1ccc(C(=O)N2CCN(C(=O)N3CCOCC3)CC2)cc1 | -2.03% (inactive) |
| Cc1ccc(-n2c(=O)c(C#N)cc3c(=O)n4ccccc4nc32)cc1C | 28% (active) |
| Nc1ccccc1/C=N\N=C/c1ccccc1N | 1.49% (inactive) |
| CCN(CC)C(=O)c1sc(NC(=O)c2ccco2)c(C#N)c1C | 5.09% (inactive) |
| O=C(COC(=O)c1ccc([N+](=O)[O-])cc1Cl)NC(=O)c1ccccc1 | -13.9% (inactive) |
| CCOC(=O)N1CCN(CC(=O)Nc2cc(C)nn2-c2nc3ccccc3s2)CC1 | -2.13% (inactive) |
| CC12CCC(=O)N1C(C(=O)NCCN1C(=O)S/C(=C\c3ccccc3F)C1=O)CS2 (stereo unspecified) | 6.01% (inactive) |
| CCOc1ccc(NS(=O)(=O)c2ccc(C(=O)NCC(c3ccccc3OC)N3CCCC3)cc2)cc1 (stereo unspecified) | -3.36% (inactive) |
| COc1ccc(S(=O)(=O)N2CCCCC2)cc1NC(=O)c1cc([N+](=O)[O-])ccc1N1CCOCC1 | 8.1% (inactive) |
| CSc1nsc(NC(=O)Nc2ccccc2)n1 | 1.6% (inactive) |
| O=C(COC(=O)c1ncc(Cl)c(Cl)c1Cl)NNC(=O)c1ccccc1 | 7.08% (inactive) |
| Cc1ccc2nc3c(cc(C(=O)NCCc4ccccc4)c(=N)n3CC3CCCO3)c(=O)n2c1 (stereo unspecified) | 182% (active) |
| COc1ccc(C(=O)N/N=c2\oc3ccccc3cc2C(N)=O)cc1 | 4.55% (inactive) |
| CC(=O)Nc1cc2ccc(OC(C)=O)cc2oc1=O | 33.6% (active) |

| SMILES | inhibition |
| --- | --- |
| COc1ccc(C(=O)OCC(=O)c2ccc(Cl)s2)c(OC)c1OC | 0.711% (inactive) |
| CC(C)(C)Oc1ccccc1Nc1nc(NCCO)nc(N2CCCC2)n1 | -2.11% (inactive) |
| CC(OC(=O)CNC(=O)c1cccc(F)c1)C(=O)NC1CCCCC1C (stereo unspecified) | 18.8% (active) |
| COc1ccc2oc(C(=O)NCc3ccco3)c(C)c2c1 | -0.417% (inactive) |
| COc1cc(/C=N/O)ccc1OCc1ccc([N+](=O)[O-])cc1 | -0.23% (inactive) |
| CC1CC(=O)N(CC(=O)Nc2cccc(Cl)c2)c2ccccc2S1(=O)=O (stereo unspecified) | 18.5% (active) |
| O=C(N1CCOCC1)N1CCOCC1 | -2.74% (inactive) |
| C=C(C)CNC(=O)c1ccc(OC2CCN(C(=O)COC)CC2)cc1 | -0.667% (inactive) |
| COc1ccc(CNc2nnnn2C)cc1 | 0.267% (inactive) |
| Cc1cc(/C=C2/SC(=O)N(CC(=O)N3CCCC3)C2=O)c(C)n1C | -0.395% (inactive) |
| Cc1onc(-c2c(F)cccc2Cl)c1C(=O)N(C)CC(=O)Nc1cccc(F)c1 | 0.755% (inactive) |
| O=C(Nc1ccccc1-c1nc2ccccc2[nH]c1=O)c1cccs1 | -0.663% (inactive) |
| CCn1nc(NC(=O)c2ccco2)c2cc3ccc(C)cc3nc21 | 23.1% (active) |
| COc1ccc(N=C(C)c2sc3ccccc3c2O)cc1 | 39.4% (active) |
| COc1cc(C(=O)NCC(=O)N2CC=C(c3ccccc3)CC2)cc(OC)c1OC | 0.563% (inactive) |
| CCc1cccc(NC(=O)COC(=O)C2CCN(c3ccc(C(F)(F)F)cn3)CC2)c1 | -2.11% (inactive) |
| O=C(Nc1ccc(Cl)cc1)N1CCc2[nH]c3ccccc3c2C1 | 29.2% (active) |
| COC(=O)c1c(-c2ccsc2)oc2ccc(-c3cc(OC)c(OC)c(OC)c3)cc12 | -4.62% (inactive) |
| COC(=O)C1=C(C)OC(N)=C(C#N)C1c1cc(OC)ccc1OC (stereo unspecified) | -2.56% (inactive) |
| CC(=O)NC(CC(=O)Nc1cccc(S(=O)(=O)N2CCCC2)c1)c1ccccc1 (stereo unspecified) | 0.238% (inactive) |
| COc1ccc(/C=C(\C#N)c2c[nH]c3ccccc23)cc1 | 17.3% (active) |
| COc1ccc2c(c1)C(=O)Nc1cc(Cl)ccc1N2 | 1.28% (inactive) |

| SMILES | inhibition |
| --- | --- |
| COc1ccc(Cc2nnc(SCC(=O)Nc3ccc(C)c(Cl)c3)[nH]c2=O)cc1 | -0.239% (inactive) |
| O=c1cc(CN2CCN(S(=O)(=O)/C=C/c3ccccc3)CC2)c2ccc(O)cc2o1 | 21% (active) |
| O=C(CCNC(=O)c1ccc(Br)cc1)NCCCc1ccccc1 | 1.56% (inactive) |
| COCCNc1nc2nonc2nc1N(C)Cc1ccc(C)cc1 | -1.03% (inactive) |
| O=C(NCCc1c[nH]c2ccccc12)C(=O)NCC1CCCO1 (stereo unspecified) | 0.222% (inactive) |
| O=c1[nH]snc1-c1c(Cl)cccc1Cl | 2.52% (inactive) |
| CS(=O)(=O)N(CC(O)Cn1c2ccccc2c2ccccc21)c1cccc2ccccc12 (stereo unspecified) | 2.16% (inactive) |
| Cc1ccccc1NC(=O)Cn1c(=O)n(CC2CCCO2)c(=O)c2ccccc21 (stereo unspecified) | 0.402% (inactive) |
| COc1ccc(C(=O)C[n+]2ccc(N)c(C)c2C)cc1 | 26.2% (active) |
| O=C(COC(=O)CNS(=O)(=O)c1ccc(F)c(F)c1F)NC1CCCC1 | -1.07% (inactive) |
| Cc1ccc(Nc2c3c(nc4ccccc24)CCC3)cc1 | 2.17% (inactive) |
| COc1ccccc1NS(=O)(=O)c1ccc(C(=O)N2CCN(c3ccccc3O)CC2)cc1 | 1.18% (inactive) |
| CC(C)c1ccc(S(=O)(=O)N2CCN(C(=O)CN3C(=O)NC(C)(c4ccccc4)C3=O)CC2)cc1 (stereo unspecified) | 0.837% (inactive) |
| COc1cc(OC)c(OC)cc1CN1CCN(C(=O)c2cccc3ccccc23)CC1 | 2.06% (inactive) |
| CC(C)(C)c1ccc(C(=O)NCCC(=O)NCc2ccco2)cc1 | 1.67% (inactive) |
| O=C(Cc1ccc(Br)cc1)NCCc1ccccc1 | 5.4% (inactive) |
| O=C(NCC1(N2CCCCC2)CCCCC1)c1ccc(NS(=O)(=O)c2ccc(F)cc2)cc1 | -1.33% (inactive) |
| CCOc1ccc2nc(NCCNS(=O)(=O)c3ccccc3)c(C#N)cc2c1 | 127% (active) |
| CCCCc1nc2cc(C(=O)N3CCCCC3CCO)ccc2o1 (stereo unspecified) | 2.55% (inactive) |
| N#C/C(=C\c1ccc(-c2cccc([N+](=O)[O-])c2)o1)C(=O)NCCN1CCOCC1 | 2.98% (inactive) |
